# Laboratory results reported in PubChem BioAssay (Tox21).
# Values joined by “and” are separate entries in the source; they are usually repeats but may differ in a detail not shown here. Equal entries are not always repeated. A number with no mark means an inactive call. Entries that show only a call come without a potency. Active and inactive are the calls of the source. Unless noted, calls follow the shape of the dose curve; as a rule, active = well fitted curve in the direction sought with a large enough effect in the repeat runs; inconclusive = weak or mixed curves; inactive = no such curve, though single readings can be large; an effect the other way counts as inactive or inconclusive.
# What was measured:
# [1] = qHTS assay to identify small molecule antagonists of the thyroid receptor (TR) signaling pathway - cell viability counter screen (AID 743064); also: nearly all actives have a fitted effect of over 50% in size; also: potency is read from the fitted curve at half-maximal effect
# Outline: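 GH3.TRE-Luc rat pituitary cells carrying a TRE-luciferase reporter were treated with compound plus 1 nM T3 (final) for 23.5 h at 37 °C. Viability was then read in the same wells by CellTiter-Fluor fluorescence after a further 30 min.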
# [2] = qHTS assay to identify small molecule antagonists of the thyroid receptor (TR) signaling pathway (AID 743065); also: nearly all actives have a fitted effect of over 55% in size; also: potency is read from the fitted curve at half-maximal effect
# Outline: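 Antagonism measured as loss of luciferase signal in GH3 cells stably carrying a TRE-luciferase reporter, co-treated with compound and T3 (1 nM final) for 23.5 h at 37 C. Viability was read in the same well by CellTiter-Fluor.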
# [3] = system: thyroid hormone receptor (rat, GH3 cells); test: qHTS assay to identify small molecule agonists of the thyroid receptor (TR) signaling pathway (AID 743066; calls by dose curve)
# [4] = qHTS assay to identify small molecule antagonists of the estrogen receptor alpha (ER-alpha) signaling pathway - cell viability counter screen (AID 743074; calls by dose curve;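 also: HEK293 cells carrying ER-alpha-UAS-bla reporter stimulated with 17beta-estradiol; nearly all actives have a fitted effect of over 45% in size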; also: potency is read from the fitted curve at half-maximal effect)
# [5] = molecular target: Estrogen receptor (Homo sapiens) (UniProt P03372); test: qHTS assay to identify small molecule agonists of the estrogen receptor alpha (ER-alpha) signaling pathway (AID 743075; calls by dose curve;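 also: HEK293 GripTite cells with ER-alpha and UAS-driven beta-lactamase reporter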; also: potency is read from the fitted curve at half-maximal effect); conditions: HEK293 ER-alpha-UAS-bla, beta-lactamase FRET ratio, 18 h; activation: at 70.1 µM (top of the series)
# [6] = molecular target: Estrogen receptor (Homo sapiens) (UniProt P03372); test: qHTS assay to identify small molecule agonists of the estrogen receptor alpha (ER-alpha) signaling pathway using the BG1 cell line (AID 743079); conditions: BG1Luc4E2 cells, ERE-luciferase agonist, 22 h; also: nearly all actives have a fitted effect of over 20% in size; also: potency is read from the fitted curve at half-maximal effect
# [7] = qHTS assay to identify small molecule antagonists of the estrogen receptor alpha (ER-alpha) signaling pathway using the BG1 cell line - cell viability counter screen (AID 743081);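 also: compound given together with 17beta-estradiol as the ER stimulus; nearly all actives have a fitted effect of over 45% in size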; also: potency is read from the fitted curve at half-maximal effect
# [8] = molecular target: Aryl hydrocarbon receptor (Homo sapiens) (UniProt P35869); test: qHTS assay to identify small molecule that activate the aryl hydrocarbon receptor (AhR) signaling pathway (AID 743085); also: nearly all actives have a fitted effect of over 15% in size; also: potency is read from the fitted curve at half-maximal effect;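 as to activation: HG2L7.5c1 human HepG2 liver cells with stably integrated DRE-driven firefly reporter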
# Outline: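 HepG2 cells (HG2L7.5c1) stably carrying a firefly luciferase reporter driven by 20 dioxin responsive elements were exposed to compound for 24 h at 37C after a 5 h settling period; luminescence rise (ONE-Glo) indicated activation.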
# [9] = qHTS assay to identify small molecule that activate the aryl hydrocarbon receptor (AhR) signaling pathway - cell viability counter screen (AID 743086);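 also: HepG2 liver cells carrying the AhR DRE luciferase reporter; nearly all actives have a fitted effect of over 45% in size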
# Outline: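 Cytotoxicity counter screen: CellTiter-Fluor signal (30 min, 37 C) in 4000 HepG2 cells/well carrying the DRE-luciferase reporter, following 24 h compound exposure at 37 C.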
# [10] = molecular target: Peroxisome proliferator-activated receptor gamma (Homo sapiens) (UniProt P37231); test: qHTS assay to identify small molecule agonists of the peroxisome proliferator-activated receptor gamma (PPARg) signaling pathway (AID 743094; active = well fitted activation curve with a large enough effect in the signal ratio in the repeat runs, not every such curve was filed as active; inconclusive = weak or mixed curves, or effect the other way; inactive = no such curve, though single readings can be large or run the other way; the % refers to the signal ratio)
# Outline: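 Cells from the PPARg UAS-bla HEK293H line are plated and incubated 5 h at 37C. Compounds in DMSO are pinned in and left 17 h at 37C. LiveBLAzer B/G substrate is then added for 1 h at room temperature before fluorescence is measured.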
# [11] = qHTS assay for small molecule agonists of the antioxidant response element (ARE) signaling pathway - cell viability counter screen (AID 743203; calls by dose curve; also: nearly all actives have a fitted effect of over 55% in size; also: potency is read from the fitted curve at half-maximal effect)
# Outline: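 Cytotoxicity was tested in parallel with the ARE reporter screen. ARE-bla HepG2 cells were exposed to compounds for 16 hrs, and viability was taken from CellTiter-Glo luminescence.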
# [12] = qHTS assay for small molecule activators of the heat shock response signaling pathway - cell viability counter screen (AID 743209); also: nearly all actives have a fitted effect of over 50% in size; also: potency is read from the fitted curve at half-maximal effect
# Outline: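 Cytotoxicity counter screen run in parallel with the HSE beta-lactamase reporter, using the same wells. HeLa HSE-bla cells received compound for 5 h at 37 C; ATP-based CellTiter-Glo luminescence was measured after 30 min at room temperature.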
# [13] = qHTS assay for small molecule activators of the heat shock response signaling pathway (AID 743210; active = well fitted activation curve with a large enough effect in the signal ratio in the repeat runs, with a control signal flat, not every such curve was filed as active; inconclusive = weak or mixed curves; the % refers to the signal ratio)
# Outline: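 Compound exposure lasted 5 h at 37 C in HeLa cells carrying a heat-shock-element-driven beta-lactamase reporter. Read-out: fluorescence intensity after 2.5 h room-temperature loading with LiveBLAzer B/G FRET substrate.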
# [14] = molecular target: Estrogen receptor (Homo sapiens) (UniProt P03372); test: qHTS assay to identify small molecule antagonists of the estrogen receptor alpha (ER-alpha) signaling pathway (AID 743069; active = well fitted curve in the direction sought with a large enough effect in the signal ratio in the repeat runs, not every such curve was filed as active; inconclusive = weak or mixed curves, or effect the other way; inactive = no such curve, though single readings can be large or run the other way; the % refers to the signal ratio; also: potency is read from the fitted curve at half-maximal effect)
# Outline: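 Antagonist mode: compounds in DMSO were co-added with 17beta-estradiol to ER-alpha-bla HEK293 cells (2% charcoal-stripped serum) and left 18 h at 37C. Reporter inhibition was measured as FRET fluorescence after 2 h LiveBLAzer substrate at room temperature.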
# Aromatase (Homo sapiens) = Aromatase (Homo sapiens) (UniProt P11511); test: qHTS assay to identify aromatase inhibitors (AID 743083); also: nearly all actives have a fitted effect of over 55% in size; also: potency is read from the fitted curve at half-maximal effect
# [15] = qHTS assay to identify aromatase inhibitors - cell viability counter screen (AID 743084);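 also: cells stimulated with testosterone during compound exposure; nearly all actives have a fitted effect of over 55% in size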; also: potency is read from the fitted curve at half-maximal effect
# [16] = qHTS assay to identify small molecule antagonists of the peroxisome proliferator-activated receptor gamma (PPARg) signaling pathway - cell viability counter screen (AID 743194); also: nearly all actives have a fitted effect of over 55% in size; also: potency is read from the fitted curve at half-maximal effect
# Outline: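 Viability was measured as CellTiter-Glo luminescence in GeneBLAzer PPARg UAS-bla HEK293H cells. These cells had been exposed 17 h at 37 C to compounds together with rosiglitazone at 50 nM final, with the beta-lactamase readout taken in the same wells.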
# [17] = qHTS assay to identify small molecule antagonists of the estrogen receptor alpha (ER-alpha) signaling pathway using the BG1 cell line (AID 743080; calls by dose curve;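 also: BG1 cells stimulated with 17beta-estradiol alongside compound; nearly all actives have a fitted effect of over 25% in size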; also: potency is read from the fitted curve at half-maximal effect)
# Outline: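 BG1-Luc-4E2 cells (endogenous full-length ER-alpha, 4xERE luciferase) hormone-starved 5 days in charcoal-stripped FBS, plated 4,000/well for 24 h, then compound plus 17beta-estradiol for 21.5 h at 37 C; ONE-Glo luminescence read.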
# [18] = molecular target: Peroxisome proliferator-activated receptor gamma (Homo sapiens) (UniProt P37231); test: qHTS assay to identify small molecule antagonists of the peroxisome proliferator-activated receptor gamma (PPARg) signaling pathway (AID 743191; calls by dose curve; also: nearly all actives have a fitted effect of over 30% in size; also: potency is read from the fitted curve at half-maximal effect)
# Outline: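 Beta-lactamase reporter under UAS control in HEK293H PPARg-bla cells; compound treatment 17 h at 37C. Read-out: fluorescence intensity after 1 h room-temperature incubation with LiveBLAzer B/G FRET substrate.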
# Chain of Peroxisome proliferator-activated receptor gamma (Homo sapiens) (P37231 whole entry, looked up): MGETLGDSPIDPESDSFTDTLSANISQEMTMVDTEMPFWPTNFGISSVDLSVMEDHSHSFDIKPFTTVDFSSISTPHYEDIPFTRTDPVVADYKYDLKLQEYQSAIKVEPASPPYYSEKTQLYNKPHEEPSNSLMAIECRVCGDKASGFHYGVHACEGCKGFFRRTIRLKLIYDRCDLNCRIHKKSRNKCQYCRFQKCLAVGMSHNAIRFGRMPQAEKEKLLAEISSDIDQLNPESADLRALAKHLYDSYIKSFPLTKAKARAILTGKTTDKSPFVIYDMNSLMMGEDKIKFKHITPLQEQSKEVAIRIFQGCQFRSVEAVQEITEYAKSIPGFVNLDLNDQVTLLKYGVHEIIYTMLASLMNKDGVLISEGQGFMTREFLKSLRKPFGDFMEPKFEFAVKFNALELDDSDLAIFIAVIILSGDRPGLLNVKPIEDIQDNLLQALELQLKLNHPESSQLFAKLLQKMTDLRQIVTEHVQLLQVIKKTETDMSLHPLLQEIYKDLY
# Chain of Aryl hydrocarbon receptor (Homo sapiens) (P35869 whole entry, looked up): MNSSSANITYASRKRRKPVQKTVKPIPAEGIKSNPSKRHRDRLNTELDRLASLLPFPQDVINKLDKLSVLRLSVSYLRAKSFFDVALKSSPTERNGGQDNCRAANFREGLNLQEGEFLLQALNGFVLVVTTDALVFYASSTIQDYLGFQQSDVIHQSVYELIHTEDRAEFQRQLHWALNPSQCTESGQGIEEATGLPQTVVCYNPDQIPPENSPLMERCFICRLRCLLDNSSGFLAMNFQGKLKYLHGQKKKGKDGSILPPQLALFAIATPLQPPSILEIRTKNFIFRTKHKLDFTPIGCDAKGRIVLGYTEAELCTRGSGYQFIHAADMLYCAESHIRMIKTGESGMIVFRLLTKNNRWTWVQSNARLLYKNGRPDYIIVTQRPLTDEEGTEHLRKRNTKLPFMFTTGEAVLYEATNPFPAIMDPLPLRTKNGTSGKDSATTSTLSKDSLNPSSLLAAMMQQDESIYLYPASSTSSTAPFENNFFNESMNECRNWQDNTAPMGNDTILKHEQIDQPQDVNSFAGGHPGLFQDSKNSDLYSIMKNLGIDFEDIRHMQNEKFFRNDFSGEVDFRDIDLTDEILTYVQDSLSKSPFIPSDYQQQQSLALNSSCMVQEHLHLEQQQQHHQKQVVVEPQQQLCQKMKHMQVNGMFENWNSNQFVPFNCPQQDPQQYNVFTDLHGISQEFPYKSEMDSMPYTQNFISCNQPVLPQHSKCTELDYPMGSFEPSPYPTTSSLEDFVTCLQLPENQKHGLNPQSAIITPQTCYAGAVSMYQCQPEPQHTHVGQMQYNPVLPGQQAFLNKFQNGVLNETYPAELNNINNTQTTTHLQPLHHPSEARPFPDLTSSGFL
# Chain of Aromatase (Homo sapiens) (P11511 whole entry, looked up): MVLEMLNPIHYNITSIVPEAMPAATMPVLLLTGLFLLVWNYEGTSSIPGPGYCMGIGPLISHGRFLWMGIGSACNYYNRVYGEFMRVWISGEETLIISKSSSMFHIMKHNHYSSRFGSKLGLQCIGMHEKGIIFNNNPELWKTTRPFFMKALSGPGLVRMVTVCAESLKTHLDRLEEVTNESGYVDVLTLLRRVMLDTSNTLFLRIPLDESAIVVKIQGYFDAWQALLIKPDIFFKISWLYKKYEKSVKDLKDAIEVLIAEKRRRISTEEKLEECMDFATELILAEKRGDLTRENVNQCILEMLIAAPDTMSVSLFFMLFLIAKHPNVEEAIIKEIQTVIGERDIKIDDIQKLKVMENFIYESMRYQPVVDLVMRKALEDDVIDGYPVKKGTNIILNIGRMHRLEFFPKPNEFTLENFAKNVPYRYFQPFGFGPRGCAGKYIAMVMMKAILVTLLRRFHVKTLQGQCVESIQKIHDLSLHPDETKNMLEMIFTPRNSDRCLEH
# Chain of Estrogen receptor (Homo sapiens) (P03372 whole entry, looked up): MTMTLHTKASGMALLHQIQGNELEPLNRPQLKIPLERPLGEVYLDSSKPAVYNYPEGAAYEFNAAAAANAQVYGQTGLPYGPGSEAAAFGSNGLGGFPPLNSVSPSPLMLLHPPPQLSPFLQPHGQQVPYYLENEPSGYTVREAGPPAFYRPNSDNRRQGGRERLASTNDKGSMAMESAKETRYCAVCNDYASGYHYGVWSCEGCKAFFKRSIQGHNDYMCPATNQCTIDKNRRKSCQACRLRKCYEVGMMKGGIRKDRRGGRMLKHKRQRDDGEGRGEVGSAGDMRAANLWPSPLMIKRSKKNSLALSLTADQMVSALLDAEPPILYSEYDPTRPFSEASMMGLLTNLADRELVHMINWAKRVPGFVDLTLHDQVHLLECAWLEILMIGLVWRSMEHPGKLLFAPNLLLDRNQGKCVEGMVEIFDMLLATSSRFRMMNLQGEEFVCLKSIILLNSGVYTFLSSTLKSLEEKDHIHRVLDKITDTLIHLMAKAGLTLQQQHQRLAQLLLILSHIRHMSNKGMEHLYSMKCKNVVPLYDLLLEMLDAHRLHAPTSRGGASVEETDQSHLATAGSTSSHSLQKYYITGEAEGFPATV
smiles,measurement,setting,value
CCCCCCOC(=O)c1ccc(O)cc1,Potency,[1],inactive
same,Potency,[2],inactive
same,Potency,[3],inactive
same,Potency,[4],inactive
same,Potency,[5],49 µM [inconclusive] (active) and 24.5 µM [inconclusive] (active)
same,Potency,[6],5.45 µM (active) and 17.2 µM (active)
same,Potency,[7],inactive
same,Potency,[8],inactive
same,Potency,[9],inactive
same,Potency,[10],inactive
same,Potency,[11],inactive
same,Potency,[12],inactive
same,Potency,[13],inactive
CC(C)(C)C(=O)OCOC(=O)C1N2C(=O)CC2S(=O)(=O)C1(C)C (configuration not stated),Potency,[1],inactive
same,Potency,[2],inactive
same,Potency,[3],inactive
same,Potency,[14],3.38 µM [inconclusive] (active)
same,Potency,[4],inactive
same,Potency,[5],inactive
same,activation,[6]; at 70.3 µM (top of the series),-1.04%
same,Potency,[7],inactive
same,Potency,Aromatase (Homo sapiens),inactive
same,Potency,[15],inactive
same,Potency,[8],inactive
same,Potency,[9],inactive
same,Potency,[16],inactive
same,Potency,[11],inactive
same,Potency,[12],inactive
CN(C)c1ccc(C2(c3ccc(N(C)C)cc3)OC(=O)c3cc(N(C)C)ccc32)cc1,Potency,[1],inactive
same,Potency,[2],inactive
same,Potency,[3],inactive
same,Potency,[4],inactive
same,Potency,[5],21.8 µM [inconclusive] (active)
same,activation,[6]; at 70.3 µM (top of the series),-6.04%
same,Potency,[7],inactive
same,Potency,Aromatase (Homo sapiens),inactive
same,Potency,[15],inactive
same,Potency,[8],inactive
same,Potency,[9],inactive
same,Potency,[16],inactive
same,Potency,[11],inactive
same,Potency,[12],inactive
Clc1ccc2cc3ccccc3cc2c1,Potency,[1],inactive
same,Potency,[2],inactive
same,Potency,[3],inactive
same,Potency,[14],inactive
same,Potency,[4],inactive
same,Potency,[7],inactive
same,Potency,Aromatase (Homo sapiens),inactive
same,Potency,[15],inactive
same,Potency,[8],inactive
same,Potency,[9],inactive
same,Potency,[11],inactive
same,Potency,[12],inactive
CCCCN1CCCC[C@H]1C(=O)Nc1c(C)cccc1C,Potency,[1],inactive
same,Potency,[2],inactive
same,Potency,[3],inactive
same,Potency,[14],inactive
same,Potency,[4],inactive
same,Potency,[5],inactive
same,activation,[6]; at 70.3 µM (top of the series),-9.26%
same,Potency,[17],inactive
same,Potency,[7],inactive
same,Potency,Aromatase (Homo sapiens),inactive
same,Potency,[15],inactive
same,Potency,[8],inactive
same,Potency,[9],inactive
same,Potency,[10],inactive
same,Potency,[16],inactive
same,Potency,[11],inactive
same,Potency,[12],inactive
same,Potency,[13],inactive
Oc1ccc(N=Nc2ccccc2)cc1,Potency,[1],49.2 µM (active)
same,Potency,[2],61.9 µM (active)
same,Potency,[3],inactive
same,Potency,[14],39.4 µM [inconclusive] (active)
same,Potency,[5],49.6 µM [inconclusive] (active)
same,Potency,[6],6.19 µM (active)
same,Potency,Aromatase (Homo sapiens),inactive
same,Potency,[15],31 µM (active)
same,Potency,[8],61.9 µM (active)
same,Potency,[16],inactive
same,Potency,[12],inactive
same,Potency,[13],inactive
Nc1ccccc1O,Potency,[1],26.9 µM (active)
same,Potency,[2],42.7 µM (active)
same,Potency,[3],inactive
same,Potency,[14],inactive
same,Potency,[4],inactive
same,Potency,[5],inactive
same,Potency,Aromatase (Homo sapiens),67.7 µM (active)
same,Potency,[15],67.7 µM (active)
same,Potency,[8],21.4 µM (active)
same,Potency,[16],inactive
same,Potency,[13],inactive
CSc1cnc(C)cn1,Potency,[1],inactive
same,Potency,[2],inactive
same,Potency,[3],inactive
same,Potency,[14],inactive
same,Potency,[4],inactive
same,Potency,[5],inactive
same,activation,[6]; at 95 µM (top of the series),0.548%
same,Potency,[17],inactive
same,Potency,[7],inactive
same,Potency,Aromatase (Homo sapiens),inactive
same,Potency,[15],inactive
same,Potency,[8],inactive
same,Potency,[9],inactive
same,Potency,[10],inactive
same,Potency,[18],inactive
same,Potency,[16],inactive
same,Potency,[11],inactive
same,Potency,[12],inactive
same,Potency,[13],inactive
C1CCCC1,Potency,[1],inactive
same,Potency,[2],inactive
same,Potency,[3],inactive
same,Potency,[4],inactive
same,Potency,[7],inactive
same,Potency,Aromatase (Homo sapiens),inactive
same,Potency,[15],inactive
same,Potency,[8],inactive
same,Potency,[9],inactive
same,Potency,[10],inactive
same,Potency,[18],inactive
same,Potency,[16],inactive
same,Potency,[12],inactive
same,Potency,[13],inactive
O=C1C=CC(=O)N1c1ccc(Cc2ccc(N3C(=O)C=CC3=O)cc2)cc1,Potency,[1],10.9 µM (active)
same,Potency,[2],8.63 µM (active)
same,Potency,[3],inactive
same,Potency,[4],21.9 µM (active)
same,Potency,[7],inactive
same,Potency,Aromatase (Homo sapiens),9.69 µM (active)
same,Potency,[15],9.69 µM (active)
same,Potency,[8],inactive
same,Potency,[16],13.8 µM (active)
same,Potency,[11],17.2 µM (active)
same,Potency,[12],17.4 µM (active)
COc1cc(/C=C/C(=O)O[C@H]2CC[C@]34C[C@]35CC[C@]3(C)[C@@H]([C@H](C)CCC=C(C)C)CC[C@@]3(C)[C@@H]5CC[C@H]4C2(C)C)ccc1O,Potency,[1],inactive
same,Potency,[2],inactive
same,Potency,[3],inactive
same,Potency,[7],inactive
same,Potency,Aromatase (Homo sapiens),inactive
same,Potency,[15],inactive
same,Potency,[8],inactive
same,Potency,[9],inactive
same,Potency,[10],inactive
same,Potency,[18],inactive
same,Potency,[16],inactive
same,Potency,[12],inactive
Clc1ccc2n[nH]nc2c1,Potency,[1],inactive
same,Potency,[2],inactive
same,Potency,[3],inactive
same,Potency,[4],inactive
same,Potency,[7],inactive
same,Potency,Aromatase (Homo sapiens),inactive
same,Potency,[15],inactive
same,Potency,[8],inactive
same,Potency,[9],inactive
same,Potency,[16],inactive
same,Potency,[12],inactive
Oc1cccc2cc3cccc(O)c3c(O)c12,Potency,[1],inactive
same,Potency,[2],inactive
same,Potency,[3],inactive
same,Potency,[4],inactive
same,Potency,Aromatase (Homo sapiens),inactive
same,Potency,[15],inactive
same,Potency,[8],inactive
same,Potency,[9],inactive
same,Potency,[10],inactive
same,Potency,[11],inactive
same,Potency,[12],inactive
OCc1c[nH]c2ccccc12,Potency,[1],62.9 µM (active)
same,Potency,[2],54.5 µM (active)
same,Potency,[3],inactive
same,Potency,[5],4.36 µM [fluorescent] (active)
same,Potency,Aromatase (Homo sapiens),33.4 µM (active)
same,Potency,[8],5.14 µM (active)
same,Potency,[18],12.3 µM (active)
same,Potency,[11],inactive
same,Potency,[12],inactive
O=C(NOCC1CC1)c1ccc(F)c(F)c1Nc1ccc(I)cc1Cl,Potency,[1],15 µM (active)
same,Potency,[2],13.3 µM (active)
same,Potency,[14],3.79 µM [inconclusive] (active)
same,Potency,[5],inactive
same,Potency,[7],inactive
same,Potency,Aromatase (Homo sapiens),inactive
same,Potency,[8],inactive
same,Potency,[10],inactive
same,Potency,[12],29.8 µM (active)
CCCCCCCCCCn1cc[n+](CCCCCCCCCC)c1C,Potency,[1],6.87 µM (active)
same,Potency,[2],3.86 µM (active)
same,Potency,[14],61.7 µM [cytotoxic] (active)
same,Potency,[4],19.5 µM (active)
same,Potency,[17],8.64 µM (active)
same,Potency,[7],48.6 µM (active)
same,Potency,Aromatase (Homo sapiens),5.45 µM (active)
same,Potency,[15],24.4 µM (active)
same,Potency,[8],inactive
same,Potency,[16],6.93 µM (active)
same,Potency,[12],21.9 µM (active)
